Laboratory results from ChEMBL document CHEMBL3988442, “University of Dundee, Small-Polar-MMV Screening Library” (2021).

Experiments:
[1] = target: T1, Aspartate--tRNA(Asp/Asn) ligase (Mycobacterium tuberculosis (strain ATCC 25618 / H37Rv)) (UniProt P9WFW3); assay: Assay for Asp RNA synthetase-1 from Mycobacterium tuberculosis; format: functional; set-up: scale not given: direction of the effect not stated beside the values; conditions: 30 µM; note: in the data most compounds retested in dose-response had high values
T1 sequence (whole entry): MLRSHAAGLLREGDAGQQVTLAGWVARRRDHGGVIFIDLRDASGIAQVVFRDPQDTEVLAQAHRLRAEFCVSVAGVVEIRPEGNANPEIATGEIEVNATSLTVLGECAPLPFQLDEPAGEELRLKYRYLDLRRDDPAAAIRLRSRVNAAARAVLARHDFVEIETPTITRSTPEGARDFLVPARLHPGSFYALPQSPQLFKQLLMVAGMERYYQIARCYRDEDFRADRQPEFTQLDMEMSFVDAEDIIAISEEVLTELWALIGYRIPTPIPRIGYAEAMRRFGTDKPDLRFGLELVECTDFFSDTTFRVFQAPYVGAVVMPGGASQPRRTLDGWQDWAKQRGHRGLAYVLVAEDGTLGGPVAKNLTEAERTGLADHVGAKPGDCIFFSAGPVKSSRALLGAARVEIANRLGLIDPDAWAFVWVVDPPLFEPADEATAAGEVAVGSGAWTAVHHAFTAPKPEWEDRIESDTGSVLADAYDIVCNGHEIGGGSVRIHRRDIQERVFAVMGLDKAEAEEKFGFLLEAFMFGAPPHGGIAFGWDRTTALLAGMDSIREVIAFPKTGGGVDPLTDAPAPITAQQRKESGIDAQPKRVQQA

[2] = target: Shiga toxin 2 (Escherichia coli O157:H7) (UniProt P09385+P09386); assay: E. coli 0.157:H7 Shiga Toxin SOP - stx2 screening assay; format: functional; set-up: scale not given: direction of the effect not stated beside the values; conditions: 30 µM

Row | SMILES | Percent Effect [1] [%] | Percent Effect [2] [%]
1 | CCN1CCOC(CNCc2ccccn2)C1 (centres undefined) | 1.04 | 12.2
2 | OC(COc1ccccc1)CN1CCC(c2ccn[nH]2)CC1 (centres undefined) | -0.6 | -7.22
3 | Cc1cc(C)n(Cc2cccc(C(=O)NCCN3CCOCC3)c2)n1 | 5.71 | -69.3
4 | COC(=O)N1C[C@H]2CC[C@@H]1CN(Cc1cscn1)C2 | -3.45 | 17.3
5 | CN(C)c1ccc(CNc2cncc(-n3cccn3)n2)cc1 | -4.37 | -28
6 | Cc1ccc(CNC2CCCc3c2cnn3C)s1 (centres undefined) | -2.88 | 1.56
7 | CC(C)c1ccc(C(O)Cn2c(=O)c(C#N)cn(C3CC3)c2=O)cc1 (centres undefined) | 2.61 | 14.3
8 | CCn1ncc2c1CCCC2NCc1cc(Cl)c(OC)c(OC)c1 (centres undefined) | -2.06 | 1.68
9 | CN(Cc1cccnc1)C1CC2(CCN(c3ccccn3)CC2)C1 | 2.16 | -47.1
10 | NC(=O)COc1cccc(C(=O)N2CCCC(n3ccnc3)C2)c1 (centres undefined) | 0.962 | -19.9
11 | CC(O)CN1CCN(C(=O)CN(C)c2cnccn2)CC1 (centres undefined) | 4 | -8.23
12 | CC(NC(=O)NCC1(c2ccccc2)CCC1)c1nncn1C (centres undefined) | 0.759 | 14.9
13 | CC(=O)NC(C)CC(=O)NCc1cccnc1Oc1ccccc1C (centres undefined) | -4.43 | 2.41
14 | O=C(Nc1cccnc1)[C@H]1C[C@H]2OCC[C@H]2N(C(=O)c2ccsc2)C1 | 4.71 | -27.5
15 | Cc1cccc(C(=O)N2CCCCC2c2ccc(CN(C)C)cc2)n1 (centres undefined) | -2.28 | 13.7
16 | CCc1nc(C2CCCN(C(=O)c3ccc4[nH]nnc4c3)C2)no1 (centres undefined) | 2.74 | 14.5
17 | O=C(Nc1ccccn1)N(CCO)Cc1ccsc1 | -3.79 | 31.7
